Assay outcomes: PubChem, several laboratories
In the library only some 4.6% were active in any assay of this set; here they are far more common.
SKKanGAS inh: SKKanGAS growth inhibition | S. pyogenes SKKanGAS, kanamycin growth, BacTiter-Glo, 6 h | inhibition, % at 7.5 µM | 1.3% of 300,000 active;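 active = mean replicate score, as percent of positive control median, at least 50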;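 note: strain carries kanamycin resistance gene driven by streptokinase promoter and grows in 40 µg/ml kanamycin; loss of luminescence reflects streptokinase promoter inhibition or plain growth inhibition; 0% = median of DMSO wells and 100% = positive control at its reference dose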
tim10-1 inh: tim10-1 yeast growth inhibition. 2.2% of 330,000 active. S. cerevisiae tim10-1 ts strain growth, BacTiter-Glo, 24 h. inhibition, % at 20 µM. AID 463190;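 active = inhibition of at least 40%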;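 note: mutant grown at 25 °C; 0% = DMSO wells with yeast and 100% = wells holding no yeast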
NLRP3 yeast inh: inhibitors of NALP3 inflammasome in yeast. 0.39% of 330,000 active. inhibition, % at 10 µM. AID 2825. Yeast reconstituted NLRP3/ASC/caspase-1, beta-gal luminescence, 24 h;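 active = inhibition of 50% or more; inactive = inhibition below 50%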;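 note: plate controls were induced DMSO wells for no effect and uninduced yeast grown without galactose for full effect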
tim23-1 inh: growth inhibitors of tim23-1 mutant yeast. S. cerevisiae tim23-1 growth, BacTiter-Glo luminescence, 24 h. inhibition, % at 20 µM. AID 463212. 1.3% of 330,000 active;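 active = growth inhibition of the mutant yeast at or above 50%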;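 note: temperature-sensitive mutant grown at 25 °C; plate controls were DMSO-treated mutant yeast for no effect and medium wells lacking yeast for full effect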
TIM10 inh: growth inhibitors of TIM10 yeast strain; S. cerevisiae TIM10 strain growth, BacTiter-Glo luminescence, 24 h; inhibition, % at 10 µM; 1.4% of 330,000 active;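 active = inhibition of 40% or more at the single tested concentration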;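 note: wild-type TIM10 isogenic control strain grown at permissive 25 °C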
PfHsp90 yeast 2: reduces growth (ATP signal) of yeast expressing P. falciparum Hsp90; S. cerevisiae expressing PfHsp90, BacTiter-Glo ATP, 48 h; yeast lacking PDR1 and PDR3 efflux regulators; inhibition, % at 9.4 µM; 0.32% of 310,000 active; AID 504621;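 active = every replicate shows inhibition above about 80%, whatever the replicate mean, limit read from the data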;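 note: 0% = DMSO neutral controls and 100% = 20 µM radicicol positive controls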
tim10 confirm: TIM10 yeast growth inhibition, confirmed; inhibition, % at 10 µM; shares compounds with TIM10 inh; 63% of 4,600 active; S. cerevisiae tim10 strain growth, BacTiter-Glo luminescence, 24 h;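 active = inhibition of yeast growth at or above a set limit in either of two replicates at 10 µM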;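 note: this counterscreen used the strain with wild-type TIM10; 0% = yeast with DMSO and 100% = medium wells lacking yeast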
tim23-1 conf: tim23-1 yeast growth inhibition, confirmed | 83% of 4,400 active | shares compounds with tim23-1 inh | S. cerevisiae tim23-1 growth, BacTiter-Glo luminescence, 24 h | inhibition, % at 20 µM;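 active = inhibition above about 39% in either of two replicate wells at 20 µM, limit read from the data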;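 note: temperature-sensitive tim23-1 mutant grown at 25 °C; 0% = DMSO wells with yeast and 100% = medium wells without yeast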
* hit, by the source's call; ? = inconclusive; · = not tested or not shown; ! = not active in a repeat.

SMILES	SKKanGAS inh	tim10-1 inh	NLRP3 yeast inh	tim23-1 inh	TIM10 inh	PfHsp90 yeast 2	tim23-1 conf	others
CCOc1cc2c3c(c1)C(C)=CC(C)(C)N3C(=O)C2=O	7	11	29	56*	14	40	56*
COC(=O)c1ccc(Cn2nc([N+](=O)[O-])c(Br)c2C)cc1	5	17	39	18	-5	-16	·
O=C(N/N=C/c1c(O)ccc2ccccc12)c1cccc(C(F)(F)F)c1	120*	30	-5	56*	43*	91*	44*	tim10 confirm=13
CC(CCC(C)C(C)(C)C)[C@@H]1CC[C@H]2C3C[C@H](OS(O)(=S)=S)[C@H]4C[C@H](OS(O)(=S)=S)[C@@H](OS(O)(=S)=S)C[C@]4(C)[C@H]3CC[C@]12C (stereo partly specified) (tested in a mixture with another compound)	·	-62	17	56*!	-59	109*	11
CCOc1ccccc1NC(=O)C1CCCN(S(=O)(=O)c2ccc3c(c2)C(C)(C)C(=O)N3C)C1 (stereo unspecified)	1	16	-12	16	12	-9	·
Cc1cc(C(=O)CN2C(=O)c3ccccc3S2(=O)=O)c(C)n1-c1ccccc1	14	24	0	43	25	-50	·
CC(C)(C)c1cc(C(=O)N/N=C/c2ccccc2O)n(-c2ccccc2)n1	73*	38	23	59*	59*	-77	56*	tim10 confirm=-18
C=CCNc1cc(C(F)(F)F)nc(-c2ccccn2)n1	2	-9	-4	-9	-7	9	·
Oc1ccccc1-c1nc(NC2CCCC2)c2ccccc2n1	24	30	1	64*	44*	115*	58*	tim10 confirm=35*
CCOC(=O)N1CCC2(CC1)C(C#N)=C(N)Oc1c2c(C)nn1-c1cccc(Cl)c1	17	31	13	58*	44*	15	58*	tim10 confirm=30
CCn1c(=O)c([N+](=O)[O-])c(Cl)c2ccccc21	12	33	9	37	78*	·	·	tim10 confirm=79*
COC(=O)c1sc(NC(=O)c2cc(-c3ccccc3)nc3ccccc23)c(C#N)c1C	26	8	8	18	3	·	·
Cn1c(O)c(C2=c3ccccc3=NC2=O)sc1=Nc1ccc(Cl)cc1	-2	27	9	11	49*	13	·	tim10 confirm=18
Cc1ccc(OCC(=O)Nc2ccccc2N2CCCC2)c(C)c1	7	1	8	20	14	-22	·
CSC(SC)=C(C#N)C(=O)c1ccccc1	-2	37	8	80*	10	3	85*
Cc1nc(-c2cccc(NS(=O)(=O)c3ccccc3)c2)cs1	9	25	11	30	20	-7	·
CC1CCCN(C(=O)c2ccc3ncsc3c2)C1 (stereo unspecified)	·	14	4	7	-1	·	·
N#CCN1CCN(CC(=O)c2ccc(Br)cc2)CC1	3	-6	14	-9	-17	21	·
COc1cnc(-c2ccccn2)nc1Oc1ccc(Cl)c2ccccc12	93*	37	34	40	53*	·	·	tim10 confirm=41*
CCc1n[nH]c(=S)n1/N=C/c1cc(Br)c(OC)cc1OC	1	32	12	28	53*	28	·	tim10 confirm=-15
COc1cc(C(C)=O)ccc1OCC(O)CN1CCN(c2c(C)cccc2C)CC1 (stereo unspecified)	-1	-7	19	-2	97*	26	·	tim10 confirm=10
Cc1ccc(CNS(=O)(=O)c2ccc(C)s2)cc1	-11	29	24	39	9	2	·
CNc1nc(Nc2ccccc2)nc(OCC(F)(F)F)n1	-1	7	9	-21	15	14	·
O=C(NCC1(O)CCCCC1)C1CCC(=O)N(Cc2cccc(C(F)(F)F)c2)C1 (stereo unspecified)	-2	-16	-2	12	9	5	·
Cc1sc2ncnc(SCC(=O)N3CCCC(C(N)=O)C3)c2c1C (stereo unspecified)	-5	3	-8	-6	-1	17	·
SMILES	SKKanGAS inh	tim10-1 inh	NLRP3 yeast inh	tim23-1 inh	TIM10 inh	PfHsp90 yeast 2	tim23-1 conf	others
Cn1c(=O)c2c(n3cnnc13)-c1ccccc1CC21CCCC1	-14	20	-18	29	-37	22	·
C(=N\Nc1nc2ccccc2[nH]1)/c1cccc2cccnc12	38	26	29	55*	67*	10	48*	tim10 confirm=55*
CN(CC(=O)Nn1cnnc1)S(=O)(=O)c1ccccc1	-6	22	5	-7	-23	-20	·
Cc1cccc(-n2c(-c3csc(C)c3C)n[nH]c2=S)c1	-8	39	27	28	44*	-35	·	tim10 confirm=-20
Cc1c(C(=O)N2CCN(S(=O)(=O)c3ccccc3)CC2)oc2ccccc12	·	38	-16	46	47*	9	·	tim10 confirm=32*
NC(N)=N/N=C/c1ccc(OCc2ccccc2)c(OCc2ccccc2)c1	?	-5	0	60*	5	-21	49*
COc1ccccc1[C@@]1(C)ON(c2ccccc2C(F)(F)F)C1=O	·	-98	39	63*	65*	-12	-93	tim10 confirm=55*
C=CCN=c1scc(-c2ccccc2)n1/N=C/c1ccccn1	-6	28	20	45	48*	-23	·	tim10 confirm=43*
O=C(Nc1ccc(N2CCOCC2)nc1)c1cccs1	-2	26	18	50*	55*	3	68*	tim10 confirm=43*
CCC(=O)N1CCN(c2ccccc2NC(=S)NC(=O)c2cccc([N+](=O)[O-])c2)CC1	3	33	12	18	19	12	·
CCN(CC(=O)Nc1c(F)cccc1F)C(=O)CCC(=O)c1ccc(C)cc1	-1	-1	7	3	2	17	·
N/C(=N\OC(=O)Cc1ccccc1)c1cccc(Br)c1	-11	9	-9	23	-1	-22	·
CC1CC(C)CN(c2ccc(-n3cnnn3)cc2[N+](=O)[O-])C1 (stereo unspecified)	6	17	20	41	-2	13	·
O=C1CCCCCN1Sc1ccccc1	17	31	7	58*	51*	-60	29	tim10 confirm=35*
COc1ccc(C2=CC(c3ccco3)n3ncnc3N2)cc1 (stereo unspecified)	·	24	27	15	15	2	·
CC(NC(=O)c1ccco1)c1cccc2ccccc12 (stereo unspecified)	2	10	7	15	-13	·	·
O=C1C2=C(Nc3ccccc3SC2c2ccco2)c2ccccc21 (stereo unspecified)	19	20	-2	55*	46*	-13	82*	tim10 confirm=43*
COc1ccc(/C=C2\C(=O)ON=C2c2ccccc2)cc1	-1	31	14	42	6	14	·
